From PubChem BioAssay (EPA / NIEHS)
Records with an inconclusive call do not appear. Activity calls are given as the source filed them. Rule for the calls: active = hit-call score of the fitted dose curve at least 0.9, where 1 is the maximum; inconclusive = response in the unintended direction; inactive = score below 0.9.

How the values were obtained:
[1] = target: rat Somatostatin Receptor (SST), Sstr1 (gene 25033) (UniProt P28646); test: NVS_GPCR_rSST: NovaScreen (NVS) G Protein-Coupled Receptor Assay for rat Somatostatin Receptor (SST) (AID 2283314)
How it was run: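 Rat forebrain membranes; radioligand displacement read by filter-based scintillation counting 1 h after dosing. Primary screen in duplicate at 25 uM. Actives (e.g., 30% inhibition) were rerun as concentration-response to 50 uM max and fitted against DMSO.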

[2] = target: rat Opioid Receptor, Non-selective Binding, Oprm1 (gene 25601) (UniProt P33535); test: NVS_GPCR_rOpiate_NonSelective: NovaScreen (NVS) G Protein-Coupled Receptor Assay for rat Opioid Receptor, Non-selective Binding (AID 2283318)
How it was run: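 Rat forebrain membranes, cell-free radioligand binding with filter-based scintillation counting, read 1.5 h after dosing. Primary screen in duplicate at 25 uM; actives retested in concentration series. Loss of signal versus DMSO baseline scored.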

[3] = target: Sodium channel protein type 1 subunit alpha (Rattus norvegicus) (UniProt P04774); test: NVS_IC_rNaCh_site2: NovaScreen (NVS) Ion Channel Assay for rat Sodium Channel, Site 2 (NaCh) (AID 2283322);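 note: hit means loss of radioligand binding signal relative to DMSO so AC50 marks displacement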
How it was run: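 Membranes: rat forebrain. Format: competitive radioligand displacement, filter separation, scintillation readout, 1 h exposure. Primary screen in duplicate at 25 uM; actives retested in concentration series.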

[4] = target: rat Glutamate, AMPA Site (AMPA), Gria1 (gene 50592) (UniProt P19490); test: NVS_LGIC_rAMPA: NovaScreen (NVS) Ligand-Gated Ion Channel Assay for rat Glutamate, AMPA Site (AMPA) (AID 2283324)
How it was run: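 Rat forebrain membranes; radioligand binding read 1 h after dosing by filtration and scintillation counting. Duplicate single-point screen at 25 uM, then concentration-response to 50 uM for threshold hits (e.g. 30% inhibition); loss of signal vs DMSO.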

[5] = target: human Serotonin, 5-Hydroxytryptamine Receptor 3 (5HT3), HTR3A (gene 3359) (UniProt P46098); test: NVS_LGIC_h5HT3: NovaScreen (NVS) Ligand-Gated Ion Channel Assay for human Serotonin, 5-Hydroxytryptamine Receptor 3 (5HT3) (AID 2283325)
How it was run: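 Radioligand displacement binding to human 5-HT3 from HEK293 membranes, read by filter-based scintillation counting after 1 h. Screen at 25 uM in duplicate; chemicals passing threshold were retested in concentration-response up to 50 uM.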

[6] = target: rat Neonicotinoid receptor (NNR), Chrna7 (gene 25302) (UniProt Q05941); test: NVS_LGIC_rNNR_BungSens: NovaScreen (NVS) Ligand-Gated Ion Channel Assay for rat Neonicotinoid receptor (NNR) (AID 2283315)
How it was run: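 Radioligand displacement binding on rat cortical membranes, 2.5 h incubation, filtration and scintillation counting. Loss of specific binding fitted relative to DMSO.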

[7] = NVS_IC_rCaDHPRCh_L: NovaScreen (NVS) Ion Channel Assay for rat Calcium Channel, Type L, Dihydropyridine Site (CaDHPRCh_L) (AID 2283320)
How it was run: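 Radioligand binding to dihydropyridine site on rat cortical membranes, filter-based scintillation counting, 1 h after dosing. Screened in duplicate at 25 uM; actives rerun in concentration-response up to 50 uM. Loss of signal versus DMSO baseline.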

[8] = target: bovine Gamma-Aminobutyric Acid Type A Receptor BDZ, alpha 5 site (GABARa5), GABRA5 (gene 523515) (UniProt Q08E50); test: NVS_LGIC_bGABARa5: NovaScreen (NVS) Ligand-Gated Ion Channel Assay for bovine Gamma-Aminobutyric Acid Type A Receptor BDZ, alpha 5 site (GABARa5) (AID 2283323)
How it was run: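 Radioligand competitive displacement binding on bovine hippocampal membranes, read 1 hr after dosing by filter-based scintillation counting. Primary screen at 25 uM in duplicate; actives (e.g. ≥30% inhibition) then run in concentration-response up to 50 uM.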

NCBI gene 24521 = test: NVS_IC_rKATPCh: NovaScreen (NVS) Ion Channel Assay for rat Potassium Channel, ATP-Sensitive (KATPCh) (AID 2283319)
How it was run: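 Rat cortical membranes; radioligand binding at ATP-sensitive K channel site, filter-based scintillation counting 2 h after dosing. Single-point duplicate screen at 25 uM, hits rerun in concentration-response up to 50 uM; loss of signal versus DMSO.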

Chain of rat Somatostatin Receptor (SST), Sstr1 (gene 25033) (P28646 whole entry, looked up): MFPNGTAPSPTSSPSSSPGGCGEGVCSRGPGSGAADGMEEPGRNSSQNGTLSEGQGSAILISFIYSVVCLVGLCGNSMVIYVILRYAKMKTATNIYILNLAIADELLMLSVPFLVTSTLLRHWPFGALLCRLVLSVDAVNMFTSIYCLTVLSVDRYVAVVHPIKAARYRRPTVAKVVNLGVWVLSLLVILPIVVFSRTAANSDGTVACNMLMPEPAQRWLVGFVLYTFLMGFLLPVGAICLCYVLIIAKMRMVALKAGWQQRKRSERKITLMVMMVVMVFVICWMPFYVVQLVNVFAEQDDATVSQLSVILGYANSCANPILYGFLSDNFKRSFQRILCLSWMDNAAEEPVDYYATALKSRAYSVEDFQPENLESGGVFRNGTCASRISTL
Chain of rat Opioid Receptor, Non-selective Binding, Oprm1 (gene 25601) (P33535 whole entry, looked up): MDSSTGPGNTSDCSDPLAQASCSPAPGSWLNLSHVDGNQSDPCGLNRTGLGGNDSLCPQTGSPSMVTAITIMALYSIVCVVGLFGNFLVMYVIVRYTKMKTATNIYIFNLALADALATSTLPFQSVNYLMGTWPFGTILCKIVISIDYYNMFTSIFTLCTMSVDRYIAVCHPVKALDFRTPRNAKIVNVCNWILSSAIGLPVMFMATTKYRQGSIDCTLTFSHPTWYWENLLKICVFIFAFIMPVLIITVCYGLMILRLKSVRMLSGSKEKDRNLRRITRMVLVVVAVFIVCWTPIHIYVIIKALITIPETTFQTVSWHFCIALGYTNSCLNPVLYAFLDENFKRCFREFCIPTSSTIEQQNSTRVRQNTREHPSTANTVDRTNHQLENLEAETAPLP
Chain of bovine Gamma-Aminobutyric Acid Type A Receptor BDZ, alpha 5 site (GABARa5), GABRA5 (gene 523515) (Q08E50 whole entry, looked up): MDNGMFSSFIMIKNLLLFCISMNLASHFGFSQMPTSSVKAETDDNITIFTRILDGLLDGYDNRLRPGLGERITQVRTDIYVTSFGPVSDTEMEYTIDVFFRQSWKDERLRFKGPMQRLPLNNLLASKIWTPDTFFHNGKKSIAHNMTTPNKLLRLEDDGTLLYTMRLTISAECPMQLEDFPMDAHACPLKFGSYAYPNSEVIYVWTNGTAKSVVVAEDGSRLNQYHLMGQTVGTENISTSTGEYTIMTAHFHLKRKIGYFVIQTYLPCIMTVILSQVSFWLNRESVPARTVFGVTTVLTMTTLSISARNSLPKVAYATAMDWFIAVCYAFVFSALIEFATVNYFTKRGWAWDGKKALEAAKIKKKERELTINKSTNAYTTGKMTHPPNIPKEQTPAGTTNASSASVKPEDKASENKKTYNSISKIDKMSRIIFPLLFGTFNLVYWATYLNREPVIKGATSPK
Chain of rat Glutamate, AMPA Site (AMPA), Gria1 (gene 50592) (P19490 whole entry, looked up): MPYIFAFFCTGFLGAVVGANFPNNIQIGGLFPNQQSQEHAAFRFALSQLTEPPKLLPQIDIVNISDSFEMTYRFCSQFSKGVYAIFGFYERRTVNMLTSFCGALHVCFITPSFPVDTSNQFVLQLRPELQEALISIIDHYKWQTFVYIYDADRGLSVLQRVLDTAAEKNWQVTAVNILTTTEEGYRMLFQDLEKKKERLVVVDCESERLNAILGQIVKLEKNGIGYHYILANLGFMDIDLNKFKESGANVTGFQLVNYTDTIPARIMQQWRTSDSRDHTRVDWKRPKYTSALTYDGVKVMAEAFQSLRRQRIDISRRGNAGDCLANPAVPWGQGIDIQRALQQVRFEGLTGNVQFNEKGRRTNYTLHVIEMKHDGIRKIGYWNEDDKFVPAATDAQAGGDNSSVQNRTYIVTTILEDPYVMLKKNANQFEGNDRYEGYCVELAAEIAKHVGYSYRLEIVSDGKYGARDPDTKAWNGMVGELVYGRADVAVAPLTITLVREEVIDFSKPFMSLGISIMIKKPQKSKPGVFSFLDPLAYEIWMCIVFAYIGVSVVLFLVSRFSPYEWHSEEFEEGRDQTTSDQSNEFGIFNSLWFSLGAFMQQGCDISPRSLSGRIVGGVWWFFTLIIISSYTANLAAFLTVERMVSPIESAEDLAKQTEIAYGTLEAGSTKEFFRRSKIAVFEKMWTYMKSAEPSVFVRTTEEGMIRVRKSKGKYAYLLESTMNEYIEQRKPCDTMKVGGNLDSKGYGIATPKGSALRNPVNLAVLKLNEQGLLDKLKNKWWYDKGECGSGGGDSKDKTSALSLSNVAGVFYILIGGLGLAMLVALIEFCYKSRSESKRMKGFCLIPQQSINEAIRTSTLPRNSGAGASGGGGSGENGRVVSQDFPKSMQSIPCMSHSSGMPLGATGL
Chain of rat Neonicotinoid receptor (NNR), Chrna7 (gene 25302) (Q05941 whole entry, looked up): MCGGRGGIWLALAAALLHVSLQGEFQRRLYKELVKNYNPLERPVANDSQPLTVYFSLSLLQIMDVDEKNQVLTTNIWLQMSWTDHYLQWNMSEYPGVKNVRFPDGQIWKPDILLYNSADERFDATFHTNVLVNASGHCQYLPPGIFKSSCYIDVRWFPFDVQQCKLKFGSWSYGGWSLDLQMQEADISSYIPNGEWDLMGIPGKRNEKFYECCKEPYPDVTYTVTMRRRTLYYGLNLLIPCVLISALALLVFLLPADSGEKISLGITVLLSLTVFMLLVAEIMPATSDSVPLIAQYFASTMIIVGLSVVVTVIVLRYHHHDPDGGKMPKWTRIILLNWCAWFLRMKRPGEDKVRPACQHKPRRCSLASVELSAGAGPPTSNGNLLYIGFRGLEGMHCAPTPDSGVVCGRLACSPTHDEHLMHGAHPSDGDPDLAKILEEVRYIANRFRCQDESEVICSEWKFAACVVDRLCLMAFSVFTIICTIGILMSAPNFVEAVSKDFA
Chain of human Serotonin, 5-Hydroxytryptamine Receptor 3 (5HT3), HTR3A (gene 3359) (P46098 whole entry, looked up): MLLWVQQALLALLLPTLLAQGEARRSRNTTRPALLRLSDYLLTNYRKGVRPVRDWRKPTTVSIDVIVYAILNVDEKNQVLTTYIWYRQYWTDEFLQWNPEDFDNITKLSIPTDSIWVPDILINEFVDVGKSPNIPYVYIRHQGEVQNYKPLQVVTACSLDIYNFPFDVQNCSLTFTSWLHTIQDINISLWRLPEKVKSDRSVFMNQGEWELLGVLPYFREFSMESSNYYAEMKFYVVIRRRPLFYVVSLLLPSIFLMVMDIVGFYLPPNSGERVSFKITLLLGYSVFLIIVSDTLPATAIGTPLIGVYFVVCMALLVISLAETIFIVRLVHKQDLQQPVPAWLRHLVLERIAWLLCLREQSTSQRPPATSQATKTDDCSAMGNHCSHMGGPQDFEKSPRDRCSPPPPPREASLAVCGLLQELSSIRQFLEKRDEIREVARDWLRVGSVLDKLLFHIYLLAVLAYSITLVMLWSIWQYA

SMILES: CCCCCCCC1CCC(=O)O1 (configuration not stated)
- outcome [1]: inactive

SMILES: Cc1nccn1-c1ccc(Sc2cccc(C3(C(N)=O)CCOCC3)c2)cc1
- outcome [2]: inactive
- AC50 [3]: 17.7 µM (active)

SMILES: CCc1cccc(CC)c1N
- outcome [4]: inactive

SMILES: c1ccc2c(c1)-c1cccc3c1c-2cc1ccccc13
- outcome [5]: inactive

SMILES: c1ccc(C(O[C@@H]2CCCN(CCc3ccc4c(c3)OCO4)C2)c2ccccc2)cc1
- AC50 [1]: 14.6 µM (active)
- outcome [6]: inactive
- AC50 [2]: 2.71 µM (active)
- AC50 [7]: 6.43 µM (active)
- AC50 [3]: 0.832 µM (active)
- outcome [8]: inactive

SMILES: O=C(O)[C@H](O)[C@@H](O)C(=O)O
- outcome (NCBI gene 24521): inactive
